Some test systems named below: NCI-H23 lung; NCI-H226 lung; NCI-H322M lung; HOP-62 NSCLC; NCI-H460 lung; HOP-92 NSCLC; NCI-H522 lung; A549/ATCC NSCLC; 786-0 renal; COLO 205 colon; DU-145 prostate; K-562 leukemia; MALME-3M melanoma; MDA-MB-231 breast; RXF 393 renal; SF-268 CNS; SF-295 CNS; SF-539 CNS; UACC-257 melanoma; M14 melanoma.
Common to all, as to assay: NCI-60 one-dose screen, 48 h (100 = growth as untreated, 0 = no growth, -100 = all killed)
Common to all, as to conditions: 10 µM unless noted

SMILES strings stand for the structures. This is part of a sample that, as a whole, favours compounds with a hit. Of some 83,000 tested, about 20% had one in any assay.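 How to read the values: 0–100, growth inhibition (40 = 60% inhibited); 0, no net growth; -100 to 0, cell death (-40 = 40% of starting cells died; -100 = all dead).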 A number with no mark means an inactive call. The source made the active and inactive calls. How the source made its calls: active means growth percent below 10; inactive means the rest.

Take `CCOC(=O)c1cc(C(=O)c2cc(OC)cc(OC)c2)n2ncccc12`: the growth was 45.8% in the assay with NCI-H23 lung; 57.5% in the assay with NCI-H226 lung; 72.5% in the assay on NCI-H322M lung; 30.7% with HOP-62 NSCLC; 14.7% in the assay on NCI-H460 lung; 47.1% with HOP-92 NSCLC. The growth with NCI-H522 lung was 25.4%; in the assay on A549/ATCC NSCLC it was 35.3%; in the assay on 786-0 renal, 34.2%; in the assay with COLO 205 colon, -13.2% (active); in the assay on DU-145 prostate, 37.4%; with K-562 leukemia, 17.8%. In addition, the growth in the assay with MALME-3M melanoma was 47.1%; in the assay with MDA-MB-231 breast, 54.5%; in the assay with RXF 393 renal, 35.9%; in the assay on SF-268 CNS, 44.3%; in the assay on SF-295 CNS, 28.2%; with SF-539 CNS, 20%. Further, the growth in the assay with UACC-257 melanoma was 37.6%; in the assay with M14 melanoma it was -15.7% (active).
For `O=C(OCc1ccc2c(Br)cc(Br)c(O)c2n1)N1CCN(C(=O)c2cc3ccccc3[nH]2)CC1`, the growth in the assay on NCI-H23 lung was 39.4%; in the assay with NCI-H226 lung it was 39.5%; with NCI-H322M lung, 44.9%; in the assay with HOP-62 NSCLC it was 23.3%; in the assay on NCI-H460 lung it was 12%; with HOP-92 NSCLC, 25.7%. Further, the growth in the assay with NCI-H522 lung is 37.5%; in the assay on A549/ATCC NSCLC it was 12.7%; with 786-0 renal, 49.3%; in the assay with COLO 205 colon it was 50.6%; in the assay with DU-145 prostate, 48.9%; with K-562 leukemia, 21.7%. In addition, the growth was 51.5% in the assay on MALME-3M melanoma; 46.3% with MDA-MB-231 breast; 41% with RXF 393 renal; 31.6% in the assay on SF-268 CNS; 21.3% with SF-295 CNS; 47.9% with SF-539 CNS. In addition, the figures for the growth in the assay on UACC-257 melanoma and in the assay with M14 melanoma were 31.5% and 30%, respectively.
Regarding `O=C(NS(=O)(=O)c1ccccc1)n1cc(-c2ccncc2)c(-c2cc(O)cc(Cl)c2)n1`, the growth with NCI-H23 lung is 104%; in the assay on NCI-H226 lung, 104%; with NCI-H322M lung, 108%; in the assay on HOP-62 NSCLC it was 115%; in the assay with NCI-H460 lung, 111%; with HOP-92 NSCLC, 103%. Besides, the growth with NCI-H522 lung was 76.1%; in the assay with A549/ATCC NSCLC, 97.5%; with 786-0 renal, 98%; with COLO 205 colon, 114%; in the assay on DU-145 prostate it was 112%; with K-562 leukemia, 78%. Besides, the growth in the assay on MALME-3M melanoma is 15.3%; with MDA-MB-231 breast, 90.4%; with RXF 393 renal, 112%; in the assay on SF-268 CNS it was 108%; in the assay with SF-295 CNS it was 110%; in the assay on SF-539 CNS, 86.5%. For the same molecule, the values for the growth with UACC-257 melanoma and in the assay on M14 melanoma were 70.8% and 32.1%, respectively.
Consider `NCCNc1ccc([N+](=O)[O-])cc1`, for which the growth is 112% with NCI-H23 lung; 99.5% in the assay on NCI-H226 lung; 112% in the assay on NCI-H322M lung; 104% in the assay on HOP-62 NSCLC; 111% with NCI-H460 lung; 98.9% in the assay on HOP-92 NSCLC. The growth with NCI-H522 lung was 94.9%; in the assay on A549/ATCC NSCLC, 108%; in the assay on 786-0 renal, 99.5%; with COLO 205 colon, 120%; with DU-145 prostate, 126%; with K-562 leukemia, 92.4%. The growth in the assay with MALME-3M melanoma was 115%; in the assay with MDA-MB-231 breast, 122%; in the assay with RXF 393 renal, 123%; with SF-268 CNS, 110%; in the assay on SF-295 CNS it was 128%; with SF-539 CNS, 107%. Also, the figures for the growth in the assay with UACC-257 melanoma and in the assay on M14 melanoma were 115% and 106%, respectively.
As for `Brc1ccc(-c2nn(-c3ccccc3)cc2-c2nn[nH]n2)s1`, the growth was 92.7% in the assay on NCI-H23 lung; 85.7% with NCI-H226 lung; 96% in the assay on NCI-H322M lung; 82.7% with HOP-62 NSCLC; 102% in the assay on NCI-H460 lung; 62.4% in the assay with HOP-92 NSCLC. Besides, the growth with NCI-H522 lung was 84.1%; with A549/ATCC NSCLC it was 93.9%; in the assay on 786-0 renal it was 88.1%; in the assay with COLO 205 colon it was 120%; in the assay with DU-145 prostate it was 108%; in the assay on K-562 leukemia, 87.2%. The growth was 103% with MALME-3M melanoma; 87.3% with MDA-MB-231 breast; 100% in the assay with RXF 393 renal; 92.8% in the assay on SF-268 CNS; 82.6% in the assay on SF-295 CNS; 91.4% in the assay on SF-539 CNS. Besides, the results for the growth with UACC-257 melanoma and in the assay with M14 melanoma were 98% and 96.9%, respectively.
As to `Cc1c2ccncc2c(C)c2c1c1ccccc1n2CCCCCC(=O)O`, the growth is 84.7% with NCI-H23 lung; 75.6% in the assay on NCI-H226 lung; 96.1% in the assay with NCI-H322M lung; 83% in the assay on HOP-62 NSCLC; 97.1% in the assay on NCI-H460 lung; 80.6% with HOP-92 NSCLC. The growth with NCI-H522 lung was 101%; with A549/ATCC NSCLC, 89.8%; with 786-0 renal, 103%; in the assay on COLO 205 colon, 109%; in the assay with DU-145 prostate, 104%; in the assay with K-562 leukemia, 92.5%. The growth was 108% with MALME-3M melanoma; 81.2% with MDA-MB-231 breast; 93.2% in the assay on RXF 393 renal; 86.6% in the assay on SF-268 CNS; 95.3% in the assay on SF-295 CNS; 90.2% in the assay on SF-539 CNS. The growth in the assay with UACC-257 melanoma was 106%; with M14 melanoma, 103%.
Take `C#CC(F)(F)[C@]1(O)CCC2C3CCC4=CC(=O)CCC4=C3[C@@H](c3ccc(N(C)C)cc3)C[C@@]21C` (stereo not given in full): the growth is 96.5% with NCI-H23 lung; 98.5% with NCI-H226 lung; 92.8% with NCI-H322M lung; 90.6% in the assay on HOP-62 NSCLC; 93.4% with NCI-H460 lung; 67.8% in the assay with HOP-92 NSCLC. The growth with NCI-H522 lung is 64.7%; with A549/ATCC NSCLC it was 64.8%; in the assay on 786-0 renal, 69%; in the assay with COLO 205 colon it was 101%; in the assay with DU-145 prostate, 104%; in the assay with K-562 leukemia it was 85.9%. Further, the growth in the assay with MALME-3M melanoma is 103%; in the assay with MDA-MB-231 breast it was 84.7%; in the assay on RXF 393 renal, 98.1%; with SF-268 CNS, 95.9%; with SF-295 CNS it was 86.2%; in the assay on SF-539 CNS it was 82.7%. Also, the growth in the assay with UACC-257 melanoma is 80.9%; with M14 melanoma, 86.1%.

Values taken from PubChem BioAssay (NCI).
